Screening results (PubChem BioAssay)
This is a sample that favours compounds with a hit; in the whole collection about 1.6% have one here.
PKA-R1A act: activators of PKA-R1A holoenzyme, primary screen, biochemical, fluorescence polarization, Cy5-IP20, bovine R1A, mouse PKAc; PKA-R1A dissociation; scaled: DMSO 0%, 113 µM cGMP 100%; activation, % at 11.4 µM; 340,000 tested, 0.083% active; AID 504707, 2011;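 active means percent activation above the mean of all tested compounds plus 3 SD, cut at about 19% in these data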;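 further: higher means more PKAc released from R1A so a rise in polarization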
CendR NRP1 mod: modulators of CendR peptide binding to NRP-1, primary screen, biochemical, fluorescence polarization, uHTS; FAM-RPARPAR peptide binding to NRP-1; inhibition, % at 25 µM; 360,000 tested, 0.85% active; AID 602438, 2012;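 active means inhibition or corrected inhibition above about 18%, plus a signal ratio from 0.5 to 1.5, limit read from the data, passing the limit was not always enough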
ATG4B inh: ATG4B protease inhibitors, primary screen, biochemical, fluorescence, uHTS; Cysteine protease ATG4B (Homo sapiens), Q9Y4P1; ATG4B cleavage of LC3-PLA2, NBD-HPC fluorescence, 1 h; inhibition, % at 8.33 µM; AID 504462, 2011; 340,000 tested, 0.51% active
PKA-R2B act: activators of PKA-R2B holoenzyme, primary screen, biochemical, fluorescence polarization, Cy5-IP20, human | 340,000 tested, 0.079% active | AID 504700, 2011 | PKA-R2B holoenzyme dissociation; R2B truncated from residue 108, S112A mutant; 0% DMSO only, 100% 113 µM cGMP | cAMP-dependent protein kinase catalytic subunit beta (Homo sapiens) + cAMP-dependent … | activation, % at 11.4 µM;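 active means activation above a cutoff set at the mean over all compounds plus 3 SD, cut at about 18% in these data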;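 further: higher means more holoenzyme dissociation and a rise in polarization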
VLA-4 inh: inhibition in human VLA-4 binding assay, primary screen, VLA-4 allosteric modulator project, MLPCN library, flow cytometry, VLA-4 expressing cells; Integrin alpha-4 (Homo sapiens), P13612; ligand binding flow cytometry; inhibition, % (about 7 µM as worked out from the volumes in the protocol); 330,000 tested, 0.2% active; AID 2557, 2010; in the data active means inhibition above about 50%
Target sequence (P13612 whole entry, looked up): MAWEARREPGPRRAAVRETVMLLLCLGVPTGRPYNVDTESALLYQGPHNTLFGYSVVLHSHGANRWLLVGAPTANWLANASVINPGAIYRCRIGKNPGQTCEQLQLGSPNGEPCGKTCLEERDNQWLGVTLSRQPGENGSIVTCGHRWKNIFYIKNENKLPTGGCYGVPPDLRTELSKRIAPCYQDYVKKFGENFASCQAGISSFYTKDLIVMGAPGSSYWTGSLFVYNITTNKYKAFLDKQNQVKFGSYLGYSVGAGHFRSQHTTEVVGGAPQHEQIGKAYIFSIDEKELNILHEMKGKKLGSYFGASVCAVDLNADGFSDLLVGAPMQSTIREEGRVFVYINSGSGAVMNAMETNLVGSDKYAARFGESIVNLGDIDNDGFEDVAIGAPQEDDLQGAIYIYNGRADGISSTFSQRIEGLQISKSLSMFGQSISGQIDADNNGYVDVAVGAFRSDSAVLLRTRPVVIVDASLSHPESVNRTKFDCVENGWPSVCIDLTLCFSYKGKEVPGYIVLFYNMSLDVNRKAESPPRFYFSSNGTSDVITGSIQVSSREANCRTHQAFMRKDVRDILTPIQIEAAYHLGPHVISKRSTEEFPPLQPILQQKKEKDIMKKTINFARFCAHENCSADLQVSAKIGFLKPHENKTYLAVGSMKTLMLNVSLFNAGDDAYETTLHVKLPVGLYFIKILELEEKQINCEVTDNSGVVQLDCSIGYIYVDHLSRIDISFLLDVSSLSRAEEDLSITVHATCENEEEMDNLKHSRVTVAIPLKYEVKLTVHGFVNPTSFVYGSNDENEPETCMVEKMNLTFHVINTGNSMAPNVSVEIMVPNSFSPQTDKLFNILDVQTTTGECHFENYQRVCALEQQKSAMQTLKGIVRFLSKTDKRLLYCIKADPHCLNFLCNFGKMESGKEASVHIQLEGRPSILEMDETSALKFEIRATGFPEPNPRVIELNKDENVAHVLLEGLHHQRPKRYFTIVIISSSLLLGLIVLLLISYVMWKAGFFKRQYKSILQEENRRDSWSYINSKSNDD
VLA-4 allo CP: retest of VLA-4 allosteric modulators, confirmation, cell-based, cherry-picked plates, U937, HUTS-21 LIBS antibody; inhibition, % at 6.7 µM; U937 cells, HUTS-21 LIBS mAb binding, flow cytometry; LDV ligand present at threefold Kd; 1,300 tested, 2% active; shares compounds with VLA-4 inh
Hits are given with their value; i = inactive; nt = not tested or not shown. Unless noted, no stated cut-off is given here; in the data, active means inhibition above about 40%; inactive means the rest.

SMILES | PKA-R1A act | CendR NRP1 mod | ATG4B inh | PKA-R2B act | VLA-4 inh | VLA-4 allo CP
COc1cccc(N2CCN(C(=O)c3ccc(Cl)c(NC4=NC5CS(=O)(=O)CC5S4)c3)CC2)c1 (stereo not drawn) | i | i | i | i | i | i
COc1ccc(CN2C(=O)CSCC2(C)C(=O)Nc2c(C)cccc2C)cc1 (stereo not drawn) | nt | i | nt | nt | nt | nt
O=C(COC(=O)c1c(F)cccc1Cl)NCC1CCCCC1 | i | i | i | i | i | i
CC(=O)Nc1ccc(/C=C(\C#N)C(N)=O)cc1 | nt | i | i | nt | i | i
CCCc1cc(=O)[nH]c(-n2[nH]c3c(c2=O)CCCC3)n1 | i | i | i | i | i | i
CC1(C)C(C(=O)O)N2C(=O)C(NC(=O)Cc3ccccc3)C2S1=O (stereo not drawn) | i | i | i | i | 59.0 | i
O=C(COC(=O)c1ccccc1Cl)NC1CCCCCC1 | i | i | i | i | i | i
O=C(COC(=O)c1ccc(F)cc1)NCC1CCCCC1 | i | i | i | i | 50.8 | i
Cc1c(C(=O)N2CCCCCC2)c(S(=O)(=O)Nc2cccc(F)c2)c(C)n1C | i | i | i | i | i | nt
CC(=O)c1cccc(CN2CCCCC2C(=O)Nc2ccc(Oc3ccccc3)nc2)c1 (stereo not drawn) | i | i | i | i | i | nt
O=C(COC(=O)c1cccc(Br)c1)NCCNC(=O)COC(=O)c1cccc(Br)c1 | i | i | i | i | i | nt
O=C1NN(c2cccc(Br)c2)C(=O)/C1=C/c1cccs1 | i | i | i | i | i | nt
CCOC(=O)C1(C(F)(F)F)N=C(C(F)(F)F)Nc2ccccc21 (stereo not drawn) | i | i | i | i | 56.3 | i
Nc1cc(C(=O)OCC(=O)NCCC2=CCCCC2)ccc1Cl | i | i | i | i | i | i
COc1ccc(C(=O)N(Cc2ccco2)Cc2cccs2)c(O)c1 | i | i | i | i | 54 | i
COC(=O)c1cccc(NC(=O)c2ccc(S(=O)(=O)N(C)c3ccccc3OC)cc2)c1 | i | i | nt | i | nt | nt
CC(C)(C)OC(=O)N1CCC(C(=O)Nc2ccc(C(=O)NCc3ccccc3)cc2)CC1 | i | i | i | i | nt | nt
CCN(C[C@H]1N[C@@](Cc2ccccc2)(C(=O)OC)[C@H]2C(=O)N(Cc3ccccc3)C(=O)[C@@H]12)S(=O)(=O)c1ccc(OC(F)(F)F)cc1 | i | i | i | i | i | i
CCOC(=O)C1CCc2c(ccc3ccccc23)N1CCC#N (stereo not drawn) | i | i | nt | i | nt | nt
CCOc1ccc(NC(=O)CN(C)C(=O)c2ccc(COc3ccccc3)o2)cc1OCC | i | i | i | i | 54 | i
Cc1ccccc1NC(=O)CN1C(=O)S/C(=C\c2cccn2-c2cccc(C(=O)O)c2)C1=O | i | i | i | i | i | nt
COCCn1nnnc1C(c1ccc(OC)cc1OC)N1CCN(c2ccccc2F)CC1 (stereo not drawn) | i | i | i | i | 99.2 | i
O=C(COc1ccccc1)NC(=S)Nc1cccc2c(O)cccc12 | i | i | nt | i | nt | nt
CC(=O)Nc1ccc(NC(=O)COc2ccc(S(=O)(=O)N3CCCC3)cc2)cc1 | i | i | i | i | i | nt
COc1ccccc1C1C(C(N)=O)=C(C)Nc2nc(-c3ccccc3Cl)nn21 (stereo not drawn) | i | i | i | i | i | nt
CCC(=O)c1cn(CC(=O)Nc2c(C)cccc2C)c2ccccc12 | i | i | i | i | i | i
CCCCc1ccc(NC(=S)NCCc2ccc(F)cc2)cc1 | i | i | i | i | i | i
COc1cc(NC(=O)c2cc(S(=O)(=O)N3CCCCC3)ccc2N2CCOCC2)cc(OC)c1OC | i | i | i | i | nt | i
O=C(O)Cc1ccc(C(=O)c2ccc(Cl)cc2)s1 | i | i | i | i | i | nt
